High-throughput results from PubChem.
Hits are enriched below; roughly 19% of the tested compounds scored in any of these assays.
IL1B secr inh = qHTS for Inhibitors of Inflammasome Signaling: IL-1-beta AlphaLISA Primary Screen; THP-1 LPS/ATP IL-1B secretion, AlphaLISA, 16 h; active compounds read low; activity change, % at 57.5 µM; 360,000 compounds, 4.7% hits; in the data active means activity change below about -50%; inconclusive means mostly about -30% to -49%
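Secreted IL-1B measured by AlphaLISA bead assay after 16 h compound exposure of THP-1 cells; compounds (final up to 57.5 uM) added 1 h before LPS (250 ng/mL) and ATP (1.25 mM) stimulation; lower signal means less secretion.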
ELG1 repair inh = qHTS screen for small molecules that inhibit ELG1-dependent DNA repair in human embryonic kidney (HEK293T) cells expressing luciferase-tagged ELG1 | HEK293T ELG1-luciferase reporter, luminescence, 16 h; DNA damage induced by 5-fluorouridine | Potency, µM (series often up to 46.1 µM), for inactives: at the top dose activity change, negative = inhibition, most hits filed as inhibitors | 330,000 compounds, 2.3% hits | AID 504467, 2011; further: potency means the concentration at half of the fitted maximal effect; nearly all actives have a fitted effect of over 55% in size
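Cells (2,000 per well) received 5-fluorouridine plus test compound or DMSO and were incubated 16 hr at 37 °C, 5% CO2. Luciferase activity was read by luminescence 30 min after ONE-Glo addition; signal suppression marked inhibition of damage-induced ELG1 function.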
HT1080NT lethal = qHTS for induction of synthetic lethality in tumor cells producing 2HG: qHTS for the HT-1080-NT fibrosarcoma cell line; HT-1080-NT fibrosarcoma viability, CellTiter-Glo ATP luminescence, 48 h; Potency, µM (doses to about 46.1 µM), for the others: top-dose activity, negative = less viability, usual class: cytotoxic; AID 686970, 2013; 360,000 compounds, 1.6% hits;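 further: NT is the 2HG producing partner of a matched IDH1 knockdown line; potency means the concentration at half of the fitted maximal effect; 0% = DMSO-treated cells and -100% = media-only wells without cells; nearly all actives have a fitted effect of over 55% in size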
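Luminescent CellTiter-Glo readout after 48 hours of compound exposure at 37 degrees C defined viability of HT-1080-NT cells. Activity was normalized to DMSO wells and cell-free media wells; concentration-response curves were fitted and assigned curve classes.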
DT40 TDP1 no CPT = qHTS for Inhibitors of human tyrosyl-DNA phosphodiesterase 1 (TDP1): qHTS in cells in absence of CPT; DT40 Tdp1-/- hTDP1 cells, no CPT, ATP luminescence, 48 h; Potency, µM (highest dose often 46.2 µM), for inactives: at the highest dose activity change, negative = growth inhibition, actives largely listed as inhibitors; 420,000 compounds, 15% hits; further: potency means the concentration at half of the fitted maximal effect; nearly all actives have a fitted effect of over 55% in size
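Chicken DT40 Tdp1-/- cells complemented with human TDP1, screened without camptothecin (DMSO vehicle only), 400 cells/well. Compounds pin-transferred, cells incubated at 37 °C for at least 48 hr. Growth read as ATP-dependent luminescence (CellTiter-Glo, 30 min at RT).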
DT40 TDP1 CPT = qHTS for Inhibitors of human tyrosyl-DNA phosphodiesterase 1 (TDP1): qHTS in cells in presence of CPT. chicken DT40 Tdp1-/-;hTDP1 cells + 20 nM CPT, ATP luminescence, 48 h. Potency, µM (series often up to 46.2 µM), inactives show top-dose activity change, negative = growth inhibition, actives largely listed as inhibitors. 420,000 compounds, 12% hits; further: potency means the concentration at half of the fitted maximal effect; nearly all actives have a fitted effect of over 55% in size
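Chicken DT40 Tdp1-/- cells stably complemented with human TDP1 were seeded at 400 cells/well in medium containing 20 nM camptothecin, exposed to pin-transferred compounds, and grown at 37 °C for at least 48 hr. Viability was read as ATP luminescence.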
HT1080 IDH1KD tx = qHTS for induction of synthetic lethality in tumor cells producing 2HG: qHTS for the HT-1080-IDH1KD cell line. HT-1080 IDH1 knockdown viability, ATP luminescence, 48 h. Potency, µM (doses to about 46.1 µM), for inactives: top-dose activity, negative = toxicity, actives largely listed as cytotoxic. 360,000 compounds, 2% hits. AID 686971, 2013;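 further: potency means the concentration at half of the fitted maximal effect; 0% = DMSO wells and -100% = cell-free medium wells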
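CellTiter-Glo luminescence after 48 h compound exposure at 37 degrees C of IDH1-knockdown HT-1080 cells in 5% FBS RPMI. %Activity scaled between DMSO wells and cell-free media wells, with curves fitted and assigned curve classes.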
The depositor's hits bear a star; ? = inconclusive; / = no result given. Unless noted, the call rests on the fitted dose curve; in most records, active means well fitted curve in the direction sought with a large enough effect; inconclusive means small, poorly fitted or top-dose-only effect, or another doubt; inactive means no such curve, though single readings can be large; an effect the other way counts as inactive or inconclusive. Unless noted, on the % scale 0 is the no-effect control and ±100 the full control effect.

SMILES | IL1B secr inh | ELG1 repair inh | HT1080NT lethal | DT40 TDP1 no CPT | DT40 TDP1 CPT | HT1080 IDH1KD tx
CC(C)Oc1ccc(CCC(=O)NNC(=S)Nc2ccccc2)cc1 | 59 | 12% | 14% | 18µM* | -23% | 5%
CCN(CC)c1ccc(S(=O)(=O)N2CCOCC2)cc1NC(=O)c1cc(=O)c2ccccc2o1 | -1 | 0% | -2% | 7.3µM* | 8.2µM* | 1%
Cn1c(=O)n(C)c2cc(N3CCOCC3)c(NC(=O)c3ccccc3Br)cc21 | / | / | / | -38% | ? | /
COc1ccccc1N(CC(=O)Nc1cc(C)on1)S(=O)(=O)c1ccc(Cl)cc1 | -13 | -3% | -16% | 18µM* | 18µM* | -6%
O=[N+]([O-])/C=C\c1ccc(N2CCOCC2)cc1 | -80* | / | 21µM* | 16µM* | 15µM* | 15µM*
Nn1c(SC/C=C/c2ccccc2)nnc1-c1cccnc1 | 0 | 7% | 2% | -17% | -2% | 12%
COc1ccc(/C=C/C(=O)NC(=S)Nc2ccc(Br)cn2)cc1 | 134 | ? | 23% | ? | ? | 6%
O=C(NC(O)C(=O)c1ccccc1)c1ccccn1 (stereo unspecified) | 4 | 6% | -6% | ? | 23µM* | 4%
CN(C(=O)c1ccc(NC(=O)Cc2ccc(NC(=O)C3CCN(C(=O)C4CCCC4)CC3)cc2)cc1)C1CC1 | -71* | 0% | -3% | ? | ? | -8%
CCc1c(C(=O)NC2CCCc3ccccc32)[nH]c(C)c1C(C)=O (stereo unspecified) | 42 | ? | ? | 15µM* | ? | -19%
O=C(O)c1ccc(NC(=S)NC(=O)c2ccc(-c3ccc(Br)cc3)o2)cc1 | -1 | 13% | 2% | 4% | 12% | 5%
O=C(Nc1cccc(S(=O)(=O)N2CCCCCC2)c1)C1CCC1 | -5 | 11% | 6% | ? | -11% | 2%
CN(C)c1ncc2nc(-c3ccccc3)c(=O)n(C[C@H]3CCCO3)c2n1 | / | / | / | 5% | 6% | /
O=[N+]([O-])c1cccc(C=NNc2ccccc2)c1 | -65* | / | -20% | ? | -1% | ?
CCc1cccc(NC(=O)C2CCN(C(=O)c3cnn(-c4ccccc4)c3-n3cccc3)CC2)c1 | / | / | / | 15µM* | 21µM* | /
O=C(NCCO)c1ccc(-c2cnc3cccnn23)cc1 | -5 | / | 10% | -27% | ? | 0%
O=C(O)c1ccccc1OC(C(=O)Nc1cc(Cl)cc(Cl)c1)c1ccccc1 (stereo unspecified) | 23 | ? | ? | 26µM* | 29µM* | 0%
CCCNC(=O)c1ccc(N2CCC3(CC2)CC(c2cccc(Br)c2)=NO3)c(NC(=O)c2ccccc2)c1 | -10 | ? | -6% | 23µM* | ? | -11%
O=C(N/N=C/C(Cl)=C/c1ccccc1)c1ccccc1F | -69* | ? | -18% | ? | ? | -5%
Cc1ccc(-c2nc(CS(=O)CC(=O)NCCN3CCCC3)c(C)o2)cc1 (stereo unspecified) | -25 | ? | 9% | -24% | ? | -5%
